From PubChem BioAssay
This is a sample that favours compounds with a hit; in the whole collection about 1.5% have one here.
RECQ1 inh-1 = RECQ1 (human) helicase inhibition; P46063; RECQ1 DNA unwinding, red fluorescence kinetic read; Potency, µM (top dose mostly 57.3 µM), most hits filed as inhibitors; 240,000 compounds, 0.54% hits; further: nearly all actives have a fitted effect of over 30% in size
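RECQ1T1 50 nM; forked duplex (20 bp + 30-nt ss tails) 200 nM, ATP 2 mM final; pH 8.0, 2 mM MgCl2, 2.5 ug/ml poly(dI-dC); 15 min compound preincubation; discontinuous kinetic read over 2 h at RT.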
BLM helicase inh = inhibitors of human Bloom syndrome helicase BLM | recombinant BLM DNA unwinding, fluorescence dequenching | AID 2528 | P54132 | 350,000 compounds, 0.2% hits | Potency, µM (titrated, usually from 56.1 µM), usual class: inhibitors; further: nearly all actives have a fitted effect of over 35% in size
PI5P4Ka inh = PI5P4K alpha (human) kinase inhibition. AID 652105. max response, %. PI5P4Kalpha enzyme, ADP-Glo luminescence, 60 min; stronger effect = lower value. P48426. 330,000 compounds, 1.2% hits; active means max response of -50% or lower; inconclusive means between -30% and -50%; inactive means -30% or higher; further: value at the top dose of about 77 µM
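Reactions run in 0.038 M HEPES pH 7.4, 0.28 mM EGTA, 0.1% CHAPS and 5% DMSO, with PI5P4Kalpha, substrate, compound and 5 microM ATP final, one hour at room temperature. Readout is ADP-Glo luminescence.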
FEN1 inhibitor = blocks human flap endonuclease 1; AID 588795; P39748; Recombinant FEN1 flap cleavage, fluorescence, 15 min; 390,000 compounds, 0.35% hits; Potency, µM (doses to about 114 µM), usual class: inhibitors; further: nearly all actives have a fitted effect of over 65% in size
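Nuclease activity of 10 nM FEN1 was measured after 15 min of room-temperature exposure to titrated compounds, by adding 50 nM flap substrate and reading plates at 0 and 15 min.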
APEX1 inh = APE1 (human) endonuclease inhibition | AID 2517 | 350,000 compounds, 0.35% hits | recombinant APE1, TAMRA/BHQ-2 abasic DNA cleavage fluorescence | Potency, µM (titrated, usually from 65.8 µM), actives largely listed as inhibitors; further: nearly all actives have a fitted effect of over 55% in size
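0.75 nM APE1 + cpd, 15 min RT; start w/ 50 nM TAMRA/BHQ-2 THF-abasic dsDNA; kinetic fluor 525/598 nm ×3 reads @60 s; Δ(read3−read1); normalized to DMSO and NSC13755 control wells.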
GCN5L2 inh = blocks human GCN5L2 histone acetyltransferase; GCN5L2 HAT assay, ThioGlo1 CoA-SH fluorescence; Potency, µM (highest dose often 58.9 µM), most hits filed as inhibitors; 390,000 compounds, 0.21% hits
Target sequence (Q92830 whole entry, looked up): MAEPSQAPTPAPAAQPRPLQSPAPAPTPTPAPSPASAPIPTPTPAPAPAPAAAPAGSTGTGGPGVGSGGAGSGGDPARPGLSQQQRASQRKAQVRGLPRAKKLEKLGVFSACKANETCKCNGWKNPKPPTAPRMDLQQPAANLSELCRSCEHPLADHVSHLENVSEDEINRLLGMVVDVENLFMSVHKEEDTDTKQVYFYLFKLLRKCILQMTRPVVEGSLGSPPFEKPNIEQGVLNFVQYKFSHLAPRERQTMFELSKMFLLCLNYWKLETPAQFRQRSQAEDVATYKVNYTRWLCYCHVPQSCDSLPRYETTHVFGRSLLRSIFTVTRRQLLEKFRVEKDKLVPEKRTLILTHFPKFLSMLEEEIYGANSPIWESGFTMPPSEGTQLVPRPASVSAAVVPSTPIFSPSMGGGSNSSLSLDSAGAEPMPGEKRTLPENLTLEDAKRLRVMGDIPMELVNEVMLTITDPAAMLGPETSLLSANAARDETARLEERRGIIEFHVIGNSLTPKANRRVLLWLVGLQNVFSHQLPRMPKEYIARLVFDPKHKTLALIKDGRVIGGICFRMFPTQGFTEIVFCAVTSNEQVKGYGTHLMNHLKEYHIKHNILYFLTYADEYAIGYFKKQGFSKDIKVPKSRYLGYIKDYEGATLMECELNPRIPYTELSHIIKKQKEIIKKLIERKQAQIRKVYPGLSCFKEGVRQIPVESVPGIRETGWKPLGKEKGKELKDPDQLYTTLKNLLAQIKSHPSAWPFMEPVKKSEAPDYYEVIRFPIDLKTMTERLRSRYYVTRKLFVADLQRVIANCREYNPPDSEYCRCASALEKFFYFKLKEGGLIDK
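qHTS, 1536-well. 20nM enzyme, pH 7.5 HEPES/EDTA/Tween-20 buffer; 15 min compound preinc., RT. Start: 75uM H3(1-25), 70uM AcCoA, 50uM ThioGlo1. Read Ex340/Em540 at t=0 (autofluorescence flag) and t=20 min.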
RECQ1 conf = confirmation of human RECQ1 helicase inhibitors; RECQ1 helicase DNA unwinding, fluorescence; Potency, µM (doses to about 229 µM), actives largely listed as inhibitors; AID 2708; 610 compounds, 28% hits; shares compounds with RECQ1 inh-1; further: nearly all actives have a fitted effect of over 45% in size
ADP FP counter = displaces ADP in a fluorescence polarization counter-screen for RECQ1 hits; ADP fluorescence polarization displacement counterscreen; shares compounds with RECQ1 inh-1; Potency, µM (series often up to 228 µM), usual class: inhibitors; AID 2711; 530 compounds, 27% hits; further: nearly all actives have a fitted effect of over 45% in size
RECQ1 inh-2 = RECQ1 helicase inhibition confirmed, round 2 | shares compounds with RECQ1 inh-1 | recombinant RECQ1 DNA unwinding, red fluorescence | AID 504841 | 1,100 compounds, 15% hits | Potency, µM (titrated, usually from 119 µM), most hits filed as inhibitors; further: nearly all actives have a fitted effect of over 50% in size
A number is an active result; n = inactive; u = inconclusive; x = not tested or not shown; ! = repeats disagree; [ ] = remark or other dose. Unless noted, the call rests on the fitted dose curve; in most records, active means well fitted curve in the direction sought with a large enough effect; inconclusive means small, poorly fitted or top-dose-only effect, or another doubt; inactive means no such curve, though single readings can be large; an effect the other way counts as inactive or inconclusive.

SMILES	RECQ1 inh-1	BLM helicase inh	PI5P4Ka inh	FEN1 inhibitor	APEX1 inh	GCN5L2 inh	RECQ1 inh-2	others
N#C/C(=C/c1ccc(N2CCCCCC2)o1)c1cccc(F)c1	n	u	x	n	n	n	x
S=c1[nH]nc(-c2cc(-c3ccccc3)n[nH]2)n1/N=C/c1ccc(Cl)cc1	n	n	n	n	n	n	x
O=C1C(=O)C(c2cc(O)c(O)c(O)c2)Oc2cc(O)cc(O)c21 (stereo not drawn)	x	x	x	1.4µM	x	x	x	RECQ1 conf=1µM
O=C(CN(CCc1c[nH]c2ccccc12)S(=O)(=O)c1ccccc1)N1CCCCCC1	x	x	x	n	x	x	x
O=C(CSc1ccc(-c2ccco2)nn1)NCCc1ccccc1	39.8µM	n	n	n	u	n	n
O=C(O)CC/C(=C\c1cccc(NC(=O)c2ccccc2Cl)c1)c1nc2ccccc2s1	u	n	u	n	u	n	u
c1ccc2c(c1)CCN(C1=Nc3cccc4cccc1c34)C2	12.6µM	n	n	u	u	n	n	RECQ1 conf=n
Oc1cccc(O)c1	n	n	x	x	n	n	x
CN(C)c1ccc(/C=C/c2ccnc3ccccc23)cc1Br	x	x	x	n	x	x	x
COc1ccc2c(c1)CC/C(=C\c1ccc(OC)c(Cn3nc(C)cc3C)c1)C2=O	35.5µM	n	n	u	n	n[0.501 µM]	u
N[C@@H](CO)c1nnc([C@H](CC(=O)O)NC(=O)C2CCNCC2)o1	n	n	n	n	n	n	x	RECQ1 conf=n;ADP FP counter=n
Cc1ccc(C2=NC(=O)/C(=C/c3cc(O)c(O)c(Br)c3)S2)cc1	3.5µM	3.5µM	-82	11µM	2µM	u	6.3µM	RECQ1 conf=22µM
CCOC(=O)/C(=C/C=C1\Sc2cc(OCC)c(OCC)cc2N1CC)C(C)=O	10µM	n	n	u	u	n	x	RECQ1 conf=u;ADP FP counter=45µM
CNc1ccc(C=C2c3ccccc3-c3ccccc32)cc1	x	x	x	n	x	x	x
CCNc1ncc2nc(C)c(=O)n(CCc3ccccc3)c2n1	n	n	x	x	n	n	x
CCCC1=NN2C(=N)/C(=C\c3ccc(SCc4ccco4)o3)C(=O)N=C2S1	10µM	u	-56.4	u	3.98µM	u	35.5µM
CN(C)c1ccc(/C=C2\C=Cc3ccccc32)cc1Cl	x	x	x	n	x	x	x
O=C(CCCn1c(SCC(=O)c2ccc(O)c(O)c2)nc2ccccc2c1=O)NCC1CCCO1 (stereo not drawn)	14µM	n	x	n	28µM	n	11µM	RECQ1 conf=71µM;ADP FP counter=n
COc1ccccc1Nc1nnc(SCC(=O)N2CCCC2=O)s1	n	n	x	n	n	n	x
Nc1nc2ncn(COCCO)c2c(=O)[nH]1	x	x	x	n	x	x	x
COc1ccc(CCn2c(=S)[nH]c3cc(C(=O)N4CCOCC4)ccc3c2=O)cc1OC	35.5µM	n	n	n	n	n	n
Cc1cccc(OCC(=O)Nc2cc(C)c(O)c(-c3nc4ccccc4o3)c2)c1	x	x	x	n	x	x	x
CC(O)c1c(-c2ccccc2)nn(C)c1Cl (stereo not drawn)	40µM	n	n	n	n	n	n
CCC(C)NC(=O)CNC(=O)c1nn(-c2ccc(OC)c(Cl)c2)c(=O)c2ccccc12 (stereo not drawn)	x	n	n	n	n	n	x
Cc1ccc(NC(=O)C2CCCN(c3ncnc4onc(C)c34)C2)cc1Cl (stereo not drawn)	x	n	x	n	x	n	x
SMILES	RECQ1 inh-1	BLM helicase inh	PI5P4Ka inh	FEN1 inhibitor	APEX1 inh	GCN5L2 inh	RECQ1 inh-2	others
COc1ccccc1-c1nnc2n1N=C(c1ccc(O)c(O)c1)CS2	32µM	n	u	n	u	n	u
CCCCCc1c(C)nc(Nc2ccccc2)[nH]c1=O	n	n	n	n	n	n	x
CCCNc1nc(Nc2ccc([N+](=O)[O-])cc2)nc(N2CCOCC2)n1	x	x	x	n	x	x	x
Cc1cc(Oc2ccc(Cl)cc2Cl)nc(C#N)n1	x	x	x	n	x	x	x
CC/C(=C\c1ccc(C(=O)OC)cc1)c1cc(OC)cc2oc3ccccc3c12	x	x	x	n	x	x	x
O=C(O)[C@H](O)[C@@H](O)[C@H](O[C@@H]1O[C@H](CO)[C@H](O)[C@H](O)[C@H]1O)[C@H](O)CO	x	x	x	x	n	x	x
O=S(=O)(c1ccccc1C(F)(F)F)N1CCN(c2nc(-c3cccs3)nc3ccccc23)CC1	x	x	x	n	x	x	x
Cc1ccc(NC(=S)NC(=O)c2sc3ccccc3c2Cl)c(C(=O)O)c1	n	n	x	x	n	n	x	RECQ1 conf=89.1µM;ADP FP counter=u
CCc1ccc(N2C(=O)CN(Cc3sccc3C)C2=S)cc1	1.58µM	n	n	n	n	n	n	RECQ1 conf=n;ADP FP counter=n
CC(C)(C)NC(=O)CSc1nc2ccc(NC(=O)CSc3nnnn3Cc3ccccc3)cc2s1	n	n	n	n	n	n[0.501 µM]	x
CCC1(c2ccc(O)cc2)NC(=O)N(C)C1=O (stereo not drawn)	n	n	x	x	u	n	x
CCn1c(SCC(=O)NCc2ccco2)nnc1-c1ccc(N(C)C)cc1	x	x	x	n	x	x	x
CCCCCC1CCNCC1	x	x	x	n	x	x	x
CCc1nc(N=C(N)N)nc2ccccc12	n	n	x	x	n	n	x
CCCc1cc(=O)[nH]c(SCC(=O)Nc2ccc3c(c2)CCC3)n1	n	n	n	n	n	u	x
Clc1cccc(CNc2ncnc3nc[nH]c23)c1	x	x	x	n	x	x	x
Nc1cccc2c(N)cccc12	n	x	x	x	n	x	x
O=c1cc(-c2ccccc2)oc2ccc3ccccc3c12	x	x	n	x	x	x	x
CCn1c(CSc2nnc3ccccn23)nc2cc(C(=O)O)ccc21	10µM	n	n	50.1µM	n	n	56.2µM	RECQ1 conf=44.7µM;ADP FP counter=2µM
CC[C@]12c3[nH]c4cc(CCC(=O)N(C)C)ccc4c3CCN1C(=O)[C@@H](CC(=O)NCCCN(C)C)C[C@@H]2C(=O)N1CCN(C(=O)C2CC2)CC1	x	x	n	n	n	n	x
C[N+]1(CC(=O)c2ccc3ccccc3c2)CCOCC1	x	x	x	n	x	x	x
